5 compounds from PubChem BioAssay (EPA / NIEHS) can be followed below.

Several values for one entry are separate records, joined by “and”; a condition that tells them apart may be missing. Equal values may be shown once. A structure can be active in one record and inactive in another. Activity calls are given as the source filed them. The calls were made as follows: active = hit-call score of the fitted dose curve at least 0.9, where 1 is the maximum; inactive = score below 0.9.

Common to all, as to details: mRNA level, 48 h; actives raise or lower the signal
Read-out in one assay: CYP2C8 (gene 1558)
Kind of assay: LTEA_HepaRG_CYP2C8: Life Technologies and Expression Analysis (LTEA) Assay for CYP2C8 using HepaRG (AID 2283483). The procedure, abridged:
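CYP2C8 expression measured by TaqMan qRT-PCR and normalized to three housekeeping genes. HepaRG cultures were treated for 48 h with an eight-point half-log series topping at 100 uM, vehicle 0.5% DMSO, duplicates; fitted both directions against DMSO.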

Read-out in the next assay: CYP2C9 (gene 1559)
Kind of assay: LTEA_HepaRG_CYP2C9: Life Technologies and Expression Analysis (LTEA) Assay for CYP2C9 using HepaRG (AID 2283484). Put shortly: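 CYP2C9 transcript level, quantified by TaqMan qRT-PCR against three housekeeping genes, was fitted bidirectionally relative to 0.5% DMSO. HepaRG cultures were treated 48 h, in duplicate, at eight half-log concentrations topping at 100 uM.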

Read-out in another assay: CYP2E1 (gene 1571)
Description: LTEA_HepaRG_CYP2E1: Life Technologies and Expression Analysis (LTEA) Assay for CYP2E1 using HepaRG (AID 2283485). The procedure, abridged:
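Readout is qRT-PCR of CYP2E1 mRNA, normalized to three housekeeping genes and fitted bidirectionally against 0.5% DMSO. HepaRG cells were dosed 48 h at eight concentrations, highest 100 uM with half-log dilutions.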

Read-out in the next assay: CYP4A11 (gene 1579)
Description: LTEA_HepaRG_CYP4A11: Life Technologies and Expression Analysis (LTEA) Assay for CYP4A11 using HepaRG (AID 2283486). The procedure, abridged: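 CYP4A11 transcript levels were quantified by TaqMan qRT-PCR after HepaRG human liver cells were treated for 48 hours with test chemicals (top 100 uM, half-log dilutions, 0.5% DMSO). Gain or loss of signal was fitted relative to DMSO.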

Read-out in assay [1]: Cytochrome P450 3A4 (Homo sapiens) (UniProt P08684)
Kind of assay: LTEA_HepaRG_CYP3A4: Life Technologies and Expression Analysis (LTEA) Assay for CYP3A4 using HepaRG (AID 2283487). Put shortly:
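In a human hepatic line (HepaRG), duplicate wells were treated 48 h with up to 100 uM chemical in half-log dilutions. Endpoint: CYP3A4 mRNA induction or loss relative to 0.5% DMSO vehicle, by qRT-PCR.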

Read-out in assay [2]: DNA damage-inducible transcript 3 (DDIT3), DDIT3 (gene 1649)
Kind of assay: LTEA_HepaRG_DDIT3: Life Technologies and Expression Analysis (LTEA) Assay for DNA damage-inducible transcript 3 (DDIT3) using HepaRG (AID 2283488). The procedure, abridged: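 Cells are human HepaRG liver cells treated for 48 h with eight half-log concentrations up to 100 uM in 0.5% DMSO. Transcript levels come from qRT-PCR normalized to three housekeeping genes, with activity fitted in both directions relative to vehicle.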

Read-out in assay [3]: Pro-epidermal growth factor (Homo sapiens) (UniProt P01133)
Kind of assay: LTEA_HepaRG_EGF: Life Technologies and Expression Analysis (LTEA) Assay for Epidermal growth factor (EGF) using HepaRG (AID 2283489). The procedure, abridged: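 qRT-PCR readout of EGF transcript after 48 h chemical exposure of HepaRG cells; eight concentrations from 100 uM down in half-log steps, duplicate wells, 0.5% DMSO vehicle. Bidirectional curve fitting against DMSO baseline.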

Read-out in assay [4]: Early growth response protein 1 (EGR1) transcription factor, EGR1 (gene 1958)
Description: LTEA_HepaRG_EGR1: Life Technologies and Expression Analysis (LTEA) Assay for Early growth response protein 1 (EGR1) transcription factor using HepaRG (AID 2283490). Put shortly:
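EGR1 transcript levels quantified by qRT-PCR (Fluidigm arrays) against three housekeeping genes after 48 h chemical exposure of HepaRG cells. Eight-point half-log series topping at 100 uM, 0.5% DMSO vehicle, analyzed for gain or loss.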

Read-out in assay [5]: Ezrin (EZR), EZR (gene 7430)
Description: LTEA_HepaRG_EZR: Life Technologies and Expression Analysis (LTEA) Assay for Ezrin (EZR) using HepaRG (AID 2283491). The procedure, abridged: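 Gain or loss of EZR mRNA is scored relative to 0.5% DMSO in human HepaRG cultures treated 48 h with test chemicals in duplicate, eight half-log concentrations from 100 uM.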

Read-out in assay [6]: Cytochrome P450 3A7 (Homo sapiens) (UniProt P24462)
Kind of assay: LTEA_HepaRG_CYP3A7: Life Technologies and Expression Analysis (LTEA) Assay for CYP3A7 using HepaRG (AID 2283492). Put shortly: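 CYP3A7 transcript levels were read by TaqMan qRT-PCR on Fluidigm arrays after 48 h chemical exposure of human HepaRG cells, with housekeeping-gene normalisation. Eight half-log concentrations up to 100 uM in 0.5% DMSO were tested in duplicate.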

Read-out in assay [7]: Fatty Acid-Binding Protein 1 (FABP1), FABP1 (gene 2168)
Kind of assay: LTEA_HepaRG_FABP1: Life Technologies and Expression Analysis (LTEA) Assay for Fatty Acid-Binding Protein 1 (FABP1) using HepaRG (AID 2283494). The procedure, abridged:
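FABP1 expression by TaqMan qRT-PCR, normalised to three housekeeping genes, in HepaRG cells after 48 h chemical treatment. Eight-point half-log series topping at 100 uM in 0.5% DMSO, duplicates; gain or loss fitted relative to vehicle.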

Read-out in assay [8]: Cytochrome P450 4A22 (Homo sapiens) (UniProt Q5TCH4)
Kind of assay: LTEA_HepaRG_CYP4A22: Life Technologies and Expression Analysis (LTEA) Assay for Cytochrome P450 4A22 (CYP4A22) using HepaRG (AID 2283495). Put shortly: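 HepaRG, 48 h post-plating -> serum-free induction medium; dosed 48 h, duplicate, 8 conc. (100 uM top, half-log), 0.5% DMSO. Readout: CYP4A22 mRNA by qRT-PCR, ACTB/GAPDH/POLR2A normalization; gain/loss fit relative to DMSO.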

Read-out in assay [9]: Cytochrome P450 7A1 (Homo sapiens) (UniProt P22680)
Description: LTEA_HepaRG_CYP7A1: Life Technologies and Expression Analysis (LTEA) Assay for Cytochrome P450 7A1 (CYP7A1) using HepaRG (AID 2283496). Put shortly: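 HepaRG, 48 h exposure, 8-pt half-log series from 100 uM, 0.5% DMSO vehicle, duplicates. Readout: TaqMan qRT-PCR mRNA vs three housekeeping genes; bidirectional curve fit against DMSO baseline.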

Read-out in assay [10]: Glutathione S-Transferase (GSTA2), GSTA2 (gene 2939)
Kind of assay: LTEA_HepaRG_GSTA2: Life Technologies and Expression Analysis (LTEA) Assay for Glutathione S-Transferase (GSTA2) using HepaRG (AID 2283497). The procedure, abridged: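 GSTA2 transcript levels came from Fluidigm TaqMan qRT-PCR normalized to three housekeeping genes, fitted in both directions against DMSO. HepaRG cultures received chemicals for 48 h in serum-free induction medium (0.5% DMSO), 8 half-log concentrations up to 100 uM, duplicate.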

Read-out in assay [11]: Glutamate-cysteine ligase catalytic (GCLC), GCLC (gene 2729)
Kind of assay: LTEA_HepaRG_GCLC: Life Technologies and Expression Analysis (LTEA) Assay for Glutamate-cysteine ligase catalytic (GCLC) using HepaRG (AID 2283498). Put shortly:
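Expression by TaqMan qRT-PCR, normalized to three housekeeping genes (ACTB, GAPDH, POLR2A), with up- or down-regulation fitted against DMSO. HepaRG cells dosed in duplicate for 48 h with 8 half-log concentrations up to 100 uM, vehicle 0.5% DMSO.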

Read-out in assay [12]: Heat shock 70 kDa protein 1 (HSPA1A), gene 3303
Description: LTEA_HepaRG_HSPA1A: Life Technologies and Expression Analysis (LTEA) Assay for Heat shock 70 kDa protein 1 (HSPA1A) using HepaRG (AID 2283502). Put shortly:
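Cells were plated and cultured for 48 h, then switched to serum-free induction medium. Chemicals were added at eight half-log concentrations up to 100 uM for 48 h. RNA was then isolated and HSPA1A measured by qRT-PCR with bidirectional curve fitting against DMSO.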

Read-out in assay [13]: Glutamate-cysteine ligase regulatory (GCLM), GCLM (gene 2730)
Description: LTEA_HepaRG_GCLM: Life Technologies and Expression Analysis (LTEA) Assay for Glutamate-cysteine ligase regulatory (GCLM) using HepaRG (AID 2283500). The procedure, abridged: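 Endpoint is GCLM transcript level by qRT-PCR, normalized to three housekeeping genes, after 48 h chemical exposure of human HepaRG cells (0.5% DMSO vehicle, top 100 uM, half-log dilutions). Fitting was bidirectional relative to DMSO.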

Read-out in assay [14]: Glutathione S-transferase M3 (GSTM3), GSTM3 (gene 2947)
Kind of assay: LTEA_HepaRG_GSTM3: Life Technologies and Expression Analysis (LTEA) Assay for Glutathione S-transferase M3 (GSTM3) using HepaRG (AID 2283501). Put shortly: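 qRT-PCR read-out of GSTM3 transcript, normalized to three housekeeping genes, from human HepaRG cells after 48 h chemical exposure. Eight-point half-log series, top 100 uM, 0.5% DMSO vehicle; gain or loss fitted relative to DMSO baseline.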

Read-out in the next assay: CYP3A5 (gene 1577)
Description: LTEA_HepaRG_CYP3A5: Life Technologies and Expression Analysis (LTEA) Assay for CYP3A5 using HepaRG (AID 2283493). Put shortly:
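Human HepaRG hepatic cells receive 48 h chemical treatment at eight concentrations (half-log steps from 100 uM) in 0.5% DMSO. Expression of CYP3A5 is quantified by Fluidigm qRT-PCR and normalized to three reference genes.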

Read-out in assay [15]: growth arrest and DNA damage 45 (GADD45G), GADD45G (gene 10912)
Description: LTEA_HepaRG_GADD45G: Life Technologies and Expression Analysis (LTEA) Assay for growth arrest and DNA damage 45 (GADD45G) using HepaRG (AID 2283499). The procedure, abridged:
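HepaRG, 48 h exposure, top 100 uM, half-log 8-point series, 0.5% DMSO vehicle, duplicates. Readout: GADD45G transcript by qRT-PCR (Fluidigm array), housekeeping-normalised (ACTB/GAPDH/POLR2A). Bidirectional curve fit vs DMSO baseline.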

Chain of Cytochrome P450 3A4 (Homo sapiens) (P08684 whole entry, looked up): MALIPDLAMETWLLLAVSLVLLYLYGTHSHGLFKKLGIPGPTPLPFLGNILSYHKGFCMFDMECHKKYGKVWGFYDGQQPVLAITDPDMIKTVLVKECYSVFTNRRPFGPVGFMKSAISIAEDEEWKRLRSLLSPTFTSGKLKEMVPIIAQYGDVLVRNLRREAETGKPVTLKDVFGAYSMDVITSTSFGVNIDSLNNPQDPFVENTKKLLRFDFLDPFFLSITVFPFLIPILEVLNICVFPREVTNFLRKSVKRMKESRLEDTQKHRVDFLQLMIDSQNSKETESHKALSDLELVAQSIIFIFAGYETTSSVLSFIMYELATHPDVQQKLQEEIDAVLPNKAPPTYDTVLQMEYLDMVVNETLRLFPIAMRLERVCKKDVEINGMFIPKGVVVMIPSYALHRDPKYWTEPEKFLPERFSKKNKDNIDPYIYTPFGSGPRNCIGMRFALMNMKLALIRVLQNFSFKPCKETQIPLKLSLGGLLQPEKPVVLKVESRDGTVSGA
Chain of Cytochrome P450 3A7 (Homo sapiens) (P24462 whole entry, looked up): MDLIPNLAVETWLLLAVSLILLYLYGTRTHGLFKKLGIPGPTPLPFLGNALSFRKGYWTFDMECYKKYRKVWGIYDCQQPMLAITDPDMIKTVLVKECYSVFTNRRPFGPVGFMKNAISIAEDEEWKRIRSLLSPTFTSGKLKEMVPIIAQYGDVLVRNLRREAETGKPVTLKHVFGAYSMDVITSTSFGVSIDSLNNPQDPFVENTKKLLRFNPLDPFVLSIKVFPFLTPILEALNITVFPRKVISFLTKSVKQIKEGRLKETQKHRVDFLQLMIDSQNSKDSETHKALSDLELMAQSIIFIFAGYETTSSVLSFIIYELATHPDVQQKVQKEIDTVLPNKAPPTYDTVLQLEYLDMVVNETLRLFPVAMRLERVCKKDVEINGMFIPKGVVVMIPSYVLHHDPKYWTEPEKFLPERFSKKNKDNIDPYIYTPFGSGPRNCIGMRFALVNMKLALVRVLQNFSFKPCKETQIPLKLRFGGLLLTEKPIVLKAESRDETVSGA

A word on the AC50: it is the concentration giving half of the maximal activity seen. Take `Oc1cc(Cl)ccc1Oc1ccc(Cl)cc1Cl`: the AC50 with CYP2C8 (gene 1558) was 86.4 µM (active); with CYP2C9 (gene 1559), 93.4 µM (active); in the assay with CYP2E1 (gene 1571), 92.2 µM (active); with CYP4A11 (gene 1579), 51 µM (active) and 79.3 µM (active); in assay [7], 88.9 µM (active); in assay [8], 51 µM (active) and 76.4 µM (active). Besides, the AC50 was 72.8 µM (active) in [9] and 83.7 µM (active) in assay [10]. Besides, the outcome (in the assay with CYP2C8 (gene 1558); with CYP2C9 (gene 1559); with CYP2E1 (gene 1571); with CYP4A11 (gene 1579); in [1]; in assay [2]) was inactive. Besides, the compound was classed as inactive in assay [3], in assay [4], in assay [5], in assay [6], in assay [7] and in assay [8]. Moreover, the compound was classed as inactive in assay [9], in assay [10], in assay [11] and in [12].

Take `O=C(NC(=O)c1c(F)cccc1F)Nc1ccc(OC(F)(F)C(F)OC(F)(F)F)c(Cl)c1` (centres undefined): the compound was called inactive (with CYP2C8 (gene 1558); with CYP2C9 (gene 1559); in the assay with CYP2E1 (gene 1571); in the assay with CYP4A11 (gene 1579); in assay [1]; in assay [2]). Besides, the outcome in assay [3], in [4], in assay [5], in assay [6], in assay [7] and in assay [8] was inactive. For the same compound, the compound was called inactive in assay [9], in assay [10], in [11], in assay [13], in assay [14] and in assay [12].

`CCC(C)Nc1c([N+](=O)[O-])cc(C(C)(C)C)cc1[N+](=O)[O-]` (centres undefined): the AC50 is 12.6 µM (active) with CYP2C8 (gene 1558); 49.3 µM (active) with CYP2E1 (gene 1571); 50 µM (active) in the assay with CYP4A11 (gene 1579); 6.12 µM (active) in [1]; 10.7 µM (active) in assay [3]; 50 µM (active) in assay [7]. For the same compound, the AC50 in assay [8] was 38.7 µM (active); in assay [9], 34.4 µM (active). In addition, the result (with CYP2C9 (gene 1559); in assay [2]; in assay [4]; in [5]; in assay [6]; in assay [10]) was inactive. In addition, the result in assay [11], in assay [13] and in [12] was inactive.

Take `N#CN`: the outcome (with CYP2C8 (gene 1558); with CYP2C9 (gene 1559); in the assay with CYP2E1 (gene 1571); with CYP4A11 (gene 1579); in [1]; in assay [2]) was inactive. Further, the result (in assay [3]; in [4]; in assay [5]; in assay [6]; with CYP3A5 (gene 1577); in assay [7]) was inactive. Also, the compound was called inactive in assay [8], in [9], in [10], in [11], in [13] and in [12].

Turning to `CCCN(CCC)c1c([N+](=O)[O-])cc(C(F)(F)F)cc1[N+](=O)[O-]`, the compound was classed as inactive (with CYP2C8 (gene 1558); with CYP2C9 (gene 1559); in the assay with CYP2E1 (gene 1571); with CYP4A11 (gene 1579); in [1]; in assay [2]). Also, the outcome in [3], in assay [4], in assay [5], in assay [6], in assay [7] and in assay [8] was inactive. Besides, the outcome in assay [9], in assay [10], in assay [11], in [15] and in assay [12] was inactive.
